Measurements taken from PubChem BioAssay AID651820 (National Center for Advancing Translational Sciences (NCATS), 2012).
The whole screen tested about 340,000 compounds, of which about 12,000 (3.5%) were called active. About 18% were inconclusive and are not listed. Calls come from the whole dose curve; as a rule, active = well fitted inhibition curve with a large enough effect; inconclusive = small, poorly fitted or top-dose-only effect, or another doubt; inactive = no such curve, though single readings can be large or run the other way. Only a selection was taken, and actives are over-represented in it overall.

experiment: qHTS Assay for Inhibitors of Hepatitis C Virus (HCV); details: Huh7.5.1 HCVcc-Cre infection, luciferase reporter, 44 h; series mostly up to 41.8 µM; activity change, negative = inhibition: at the top concentration
Outline: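 Cells seeded at 1,000/well and cultured 4 h, then compounds added followed by HCVcc-Cre virus (~0.5 moi). After 44 h further culture, luciferase substrate was added, plates held 15 min at room temperature, and luminescence read for 15 sec.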
% is set by controls: 0 for no effect and ±100 for the full control effect; potency is the fitted concentration of half-maximal effect.

SMILES | activity change, negative = inhibition | Potency
CCN(CC)CCNc1nc(-c2ccc(OC(F)F)cc2)c(C)s1 | – | 17.8 µM (active)
COc1cccc(CNC(=O)c2n[nH]c3ccccc23)c1 | -2.04% (inactive) | –
Cc1cc(OCC(=O)NC2CCN(C)CC2)ccc1[N+](=O)[O-] | 0.975% (inactive) | –
Cc1cc(=O)[nH]c(SCc2ccc(Cl)cc2)n1 | 1.05% (inactive) | –
COc1ccccc1CCNC(=O)C(=O)NCCC1CCCCN1S(=O)(=O)c1cccs1 (stereo not given) | – | 35.5 µM (active)
O=c1c(Cl)c(NC2CC2)cnn1-c1ccccc1 | 13.3% (inactive) | –
CCN(CC(=O)Nc1ccc(NC(C)=O)cc1)C(=O)CSC(=S)N1CCCC1 | 13% (inactive) | –
CCOC(=O)CSc1nc2c(c(=O)n(C)c(=O)n2C)n1Cc1ccccc1F | -0.781% (inactive) | –
CCOCCCNCc1cc(Br)ccc1OCC | -11.4% (inactive) | –
Cc1ccc(C)c(NC(=S)NNC(=O)c2csc(C)c2)c1 | 8.71% (inactive) | –
CCOc1ccc(-n2c(O)c(/C=N/c3ccnn3Cc3ccncc3)c3ccccc3c2=O)cc1 | -0.515% (inactive) | –
O=[N+]([O-])c1ccc(COc2ccccc2CN2CCOCC2)cc1 | -17.2% [at 8.37 µM] (inactive) | –
COc1ccc(OCCCCN2CCC(C)CC2)cc1 | -9.49% (inactive) | –
COc1ccc(CCOC2OC(CO)C(OC(=O)/C=C/c3ccc(O)c(OC)c3)C(O[C@H]3O[C@@H](C)[C@H](O)[C@@H](O)[C@H]3O)C2O)cc1O (stereo not given in full) | -1.52% (inactive) | –
CCN1C(=O)N[C@@H](c2ccccc2)C(C(=O)OC)=C1C | 7.95% (inactive) | –
COc1cccc(NC(=O)COC(=O)c2ccc3ccccc3n2)c1 | 9.47% (inactive) | –
CCOC(=O)c1c(-c2ccccc2)oc2ccc(OCC(N)=O)cc12 | – | 10 µM (active)
CN(C)C(=O)CCc1ccc2c3c([nH]c2c1)[C@]1(CCc2ccccc2)[C@@H](C(=O)N2CCCCC2)C[C@H](CC(=O)NCCC2=CCCCC2)C(=O)N1CC3 | 12.1% (inactive) | –
COc1ccccc1-n1cnc2cc(C(=O)NCC3CCCO3)ccc21 (stereo not given) | 4.92% (inactive) | –
CC(=O)Nc1cccc(Nc2nc(-c3cccs3)nc3ccccc23)c1 | – | 11.2 µM (active)
COCOc1cc(O)c(C(=O)/C=C/c2ccc(OCOC)c(OCOC)c2)c(OCOC)c1 | – | 7.94 µM (active)
CN(C)CCCN(C(=O)c1ccc(S(=O)(=O)N2CCCCCC2)cc1)c1nc2cc3c(cc2s1)OCCO3 | -25.6% (inactive) | –
OC(c1ccccc1)C(CN1CCOCC1)c1ccccc1 (stereo not given) | – | 12.6 µM (active)
CC(=O)c1c(C)oc2ccc(NS(=O)(=O)c3ccccc3)cc12 | -15.2% (inactive) | –
O=S(=O)(O)c1nc2ccccc2n1Cc1ccc(Cl)cc1 | 28.9% (inactive) | –

SMILES | activity change, negative = inhibition | Potency
NS(=O)(=O)c1cccc(NC(=O)CSc2nc3ccccc3n2-c2ccccc2)c1 | -21.2% (inactive) | –
COc1ccc(CCNc2nc(C)cc(C)n2)cc1OC | -14.5% (inactive) | –
COC(=O)c1ccc(SCc2ccccc2)nc1 | 4.39% (inactive) | –
COc1cccc(NC(=S)NCc2ccco2)c1 | -5.4% (inactive) | –
CC(C)c1ccc(/C=C/C(=O)NCCCN2CCOCC2)cc1 | 18.6% (inactive) | –
CCOC(=O)C1CCN(c2ccc(C(=O)O)cc2[N+](=O)[O-])CC1 | 12.9% (inactive) | –
CCCCNC(=O)CSc1nnc(-c2ccco2)n1C | 11.8% (inactive) | –
COc1ccc(CCNC(=O)COC(=O)c2cc(=O)c3ccccc3o2)cc1 | -17.9% (inactive) | –
CCS(=O)(=O)N1CCCC(C(=O)NCc2ccc(C)cc2)C1 (stereo not given) | 7.32% (inactive) | –
CN(C)c1nc(N)nc(CSc2ccccn2)n1 | 11.1% (inactive) | –
O=C(N/N=C/c1ccc([N+](=O)[O-])o1)c1cn(-c2ccccc2)nc1-c1ccc(F)cc1 | -13.3% (inactive) | –
O=C(COC(=O)c1c(Cl)cccc1Cl)Nc1cccc(S(=O)(=O)NC2=NCCCCC2)c1 | -2.28% (inactive) | –
Clc1cccc(-c2nc(NCC3CCCO3)c3ccccc3n2)c1 (stereo not given) | -57.3% (inactive) | –
Cc1ccc(S(=O)(=O)N2CCC(C(=O)OCC(=O)N(C)c3ccccc3)CC2)cc1C | -3.89% (inactive) | –
Cc1ccccc1NC(=O)NNC(=O)OC(C)(C)C | 30% (inactive) | –
CC(=O)Nc1ccc(S(=O)(=O)NCC(=O)OCC(=O)c2ccc[nH]2)cc1 | 30.9% (inactive) | –
CC1CCCCC1NC(=O)Cn1c(=O)cnc2ccccc21 (stereo not given) | 10.8% (inactive) | –
C=C(C)CNc1cc(S(=O)(=O)N2CCOCC2)ccc1Oc1ccccc1 | -4.73% (inactive) | –
COc1cc(/C=C/C(=O)OCC(=O)c2ccccc2)cc(OC)c1OC | -9.1% (inactive) | –
O=C(NNC(=S)NCc1ccccc1)c1ccc(OC(F)F)cc1 | 27.3% (inactive) | –
CN(C)c1nc(Nc2ccc(Cl)c(Cl)c2)nc(N(C)C)n1 | -6.29% (inactive) | –
COc1cnc(-c2ccccn2)nc1Oc1ccc(C(C)(C)C)cc1 | – | 10 µM (active)
CC1(C)CC(N2CCN(C(c3ccccc3)c3ccccc3)CC2)=CC(=[N+]2CCCCC2)C1 | – | 3.16 µM (active)
CCOc1ccc(C(CCc2ccccc2)NC(=O)c2ccc(OC)c(OC)c2)cc1OCC (stereo not given) | – | 10 µM (active)
Cc1ccc(/C=C/C(=O)OCC(=O)NCc2ccc(Cl)cc2)o1 | 1.37% (inactive) | –

SMILES | activity change, negative = inhibition | Potency
COc1ccc(C(=O)C[n+]2ccc(N)c(C)c2C)cc1 | – | 2.24 µM (active)
O=[N+]([O-])c1ncc(Br)cc1Nc1ccccc1 | 11.3% (inactive) | –
CC(=O)Nc1ccc(SC[C@H](Cc2ccccc2)N2CC[C@@H](C)CCC2=O)cc1 | 17.1% (inactive) | –
O=C(C[n+]1cc(Br)cc2ccccc21)c1ccc(F)cc1 | – | 10 µM (active)
CCc1cccc(CC)c1NC(=S)Nc1ccc2cn[nH]c2c1 | -0.0519% (inactive) | –
CSCCC(NC(=O)COc1ccccc1)C(=O)OCc1ccc(Cl)cc1 (stereo not given) | 25.3% (inactive) | –
COc1cc(Br)c(-c2sc(Nc3ccccc3)n[n+]2-c2ccccc2)cc1OC | 5.25% (inactive) | –
Cc1ccc(COC(=O)CN2C(=O)NC3(CCCC3)C2=O)cc1 | 2.91% (inactive) | –
CCOc1ccc(S(=O)(=O)NCCC(=O)NCC(C)(C)N2CCOCC2)cc1 | 12.5% (inactive) | –
CCOC(=O)[C@H]1[C@H]2COc3ccc(OC)cc3[C@@H]2N2C(=O)c3ccc(F)cc3NC(=O)[C@@]12C | -4.19% (inactive) | –
COCCNC(=S)N/N=C/c1c(C)[nH]c2ccccc12 | – | 10 µM (active)
Cc1cc2nnc(SCC(=O)N3CCN(c4ccccc4)CC3)n2c(N)n1 | 8% (inactive) | –
CN(CCNC(=O)c1cc2c(-c3ccccc3F)nn(C)c2s1)C1CCCCC1 | – | 12.6 µM (active)
CCCCCCCCNS(=O)(=O)CCNC1CCCCC1 | -21.1% (inactive) | –
C#CCOCCOCCOCCNc1nc(N2CCN(C(=O)Cn3cc(CCO)nn3)CC2)nc(N2CCN(C(=O)Cn3cc(CCCN=C(N)N)nn3)CC2)n1 | 42.9% (inactive) | –
O=C(CN1CCOCC1)Nc1cc(Cl)ccc1Cl | 0.835% (inactive) | –
O=C(NCCc1ccccc1)c1c[nH]c2ccc(F)cc2c1=O | -7.82% (inactive) | –
CCn1nc(C(=O)NNC(=O)C2CSC3(C)CCC(=O)N23)c2ccccc2c1=O (stereo not given) | -22.1% (inactive) | –
O=S(=O)(NC1CC1)c1ccc2c3c(cccc13)CC2 | -28% (inactive) | –
CCOc1ncccc1C(=O)OCC(=O)Nc1cccc(S(=O)(=O)N2CCCCCC2)c1 | -5.14% (inactive) | –
Cc1cccc(N2CCN(C(=O)c3cnn4c(C(F)F)cc(-c5ccccc5)nc34)CC2)c1C | 18.3% (inactive) | –
O=C(Nc1cc(S(=O)(=O)N2CCOCC2)ccc1N1CCOCC1)c1c(F)cccc1Cl | -1.1% (inactive) | –
CCc1cc2c(NC3CCCC3)ncnc2s1 | – | 10 µM (active)
CCOc1ccccc1-c1cc(C(=O)N/N=C(\C)c2cccnc2)c2ccccc2n1 | -26.8% (inactive) | –
O=C(CCNC(=O)c1ccccc1Cl)NN=Cc1ccco1 | 16% (inactive) | –

SMILES | activity change, negative = inhibition | Potency
O=c1ccn([C@@H]2O[C@H](CNS(=O)(=O)c3cc4ccccc4s3)[C@@H](O)[C@H]2O)c(=O)[nH]1 | 14.9% (inactive) | –
COc1ccc(-c2c(C#Cc3ccsc3)c3cc(-c4ccc(CN5CCOCC5)cc4)ccc3n2C)cc1 | 3.05% (inactive) | –
CSc1nsc(NC(=O)Nc2ccccc2)n1 | -15.8% (inactive) | –
CC(=O)NCC(=O)NC1CCCc2c1cnn2-c1ccccc1F (stereo not given) | 11.3% (inactive) | –
Cn1c(CCN2CCCC2)nc2cc(NS(=O)(=O)c3ccccc3)ccc21 | 2.98% (inactive) | –
Cc1ccc(S(=O)(=O)Nc2ccc(F)c(S(=O)(=O)N3CCOCC3)c2)cc1 | 12.7% (inactive) | –
CC(C(=O)NC1CCCC1)N1CCN(S(=O)(=O)c2ccccc2Cl)CC1 (stereo not given) | 9.79% (inactive) | –
Cc1cc(N2CCN(c3ccccc3)CC2)nc(N2CCOCC2)n1 | -27.5% (inactive) | –
C[C@@H]1ON(C)[C@H]2C[C@H]3c4cc(N5CCN(C)CC5)ccc4CCN3C(=O)[C@@H]12 | 24.6% (inactive) | –
O=C(NCC1CCCO1)c1ccc2ccccc2n1 (stereo not given) | -11.2% (inactive) | –
O=C(c1ccccc1)c1ccc(OCC(O)CN2CCCC2)cc1 (stereo not given) | 2.19% (inactive) | –
Cc1cc(NC(=O)CSCC(=O)NC(C)c2ccccc2)no1 (stereo not given) | 2.94% (inactive) | –
CN1CCc2c(sc3c2c(NCc2ccco2)nc2nnnn23)C1 | – | 10 µM (active)
Clc1ccc(Cn2ncc3c(NCc4cccnc4)ncnc32)cc1 | – | 11.2 µM (active)
COc1cccc(NC(=S)N(CCc2c(C)[nH]c3ccccc23)Cc2ccco2)c1 | – | 25.1 µM (active)
CCOc1ncccc1C(=O)NNC(=O)c1cccc(S(=O)(=O)Nc2ccccc2OC)c1 | 3.32% (inactive) | –
CC1CCN(c2ccc([N+](=O)[O-])c(SCCO)c2)CC1 | – | 10 µM (active)
CCOC(=O)CSc1nnc(-c2ccco2)n1C | -6.89% (inactive) | –
COc1cc(C(=O)N2CCN(S(=O)(=O)c3ccc(C(C)C)cc3)CC2)ccc1OCC(=O)N1CCOCC1 | 19.6% (inactive) | –
CC1CCc2sc3nc(N4CCN(CCO)CC4)n4ncnc4c3c2C1 (stereo not given) | – | 20 µM (active)
CC[C@@H](C)[C@@H]1CN([C@@H](C)CN2CCC[C@H]2CN2C(N)=NC[C@H]2C(C)C)C(=N)N1CCc1ccc(Cl)c(Cl)c1 | -49.6% (inactive) | –
COc1ccc(S(=O)(=O)NCc2ccc(C(=O)N3CCC4(CC3)OCCO4)cc2)cc1 | 17.5% (inactive) | –
COc1ccc(CNc2ncnc3ccccc23)cc1 | – | 3.16 µM (active)
COc1ccc(Nc2nc(-c3cccnc3)nc3ccccc23)cn1 | – | 7.94 µM (active)
COC(=O)c1ccc(COc2ccc(/C=C/C(=O)c3ccc(OC)c(CSCC(=O)O)c3)cc2OC)cc1 | -18.3% (inactive) | –
